Data published in PubChem BioAssay (EPA / NIEHS).
Values joined by “and” are separate entries in the source; they are usually repeats but may differ in a detail not shown here. Identical values can stand only once. Results filed as inconclusive are left out. The source holds several records for some structures; these can differ, active in one and inactive in another. Active and inactive are the calls of the source. The calls were made as follows, unless noted: active = hit-call score of the fitted dose curve at least 0.9, where 1 is the maximum; inactive = score below 0.9.

Tests used:
[1] = molecular target: Estrogen receptor (Homo sapiens) (UniProt P03372); test: CCTE_Deisenroth_AIME_384WELL_LUC_Active: CCTE's 384-well Estrogen Receptor Transactivation Assay with AIME metabolic competence (ERTA luciferase; metabolism positive), Deisenroth Lab (AID 2284030; active = hit-call score of the fitted dose curve at least 0.9, where 1 is the maximum)
Chain of Estrogen receptor (Homo sapiens) (P03372 whole entry, looked up): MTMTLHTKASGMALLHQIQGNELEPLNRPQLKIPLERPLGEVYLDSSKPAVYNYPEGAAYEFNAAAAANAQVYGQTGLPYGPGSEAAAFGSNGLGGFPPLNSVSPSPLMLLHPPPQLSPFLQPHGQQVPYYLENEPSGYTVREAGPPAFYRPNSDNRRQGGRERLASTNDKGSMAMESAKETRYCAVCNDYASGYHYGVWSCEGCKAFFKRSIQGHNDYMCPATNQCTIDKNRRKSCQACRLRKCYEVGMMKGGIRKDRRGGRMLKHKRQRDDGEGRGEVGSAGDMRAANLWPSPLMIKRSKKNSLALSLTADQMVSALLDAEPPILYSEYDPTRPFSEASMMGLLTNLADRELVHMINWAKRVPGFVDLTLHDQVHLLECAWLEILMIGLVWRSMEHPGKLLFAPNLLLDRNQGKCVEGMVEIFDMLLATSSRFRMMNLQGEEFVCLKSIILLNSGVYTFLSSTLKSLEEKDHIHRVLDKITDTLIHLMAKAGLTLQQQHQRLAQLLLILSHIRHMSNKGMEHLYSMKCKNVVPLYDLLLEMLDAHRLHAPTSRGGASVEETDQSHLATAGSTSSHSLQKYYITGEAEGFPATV
Outline: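 VM7Luc4E2 breast cells were given, for 24 hours, medium pre-incubated for 2 hours with parent chemical (0.002-200 uM, 10 concentrations) and alginate-encapsulated phenobarbital/beta-naphthoflavone-induced rat hepatic S9. Luciferase gain of signal was fitted against 17beta-estradiol; n=4 or more.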

[2] = CCTE_Shafer_MEA_dev_firing_rate_mean: CCTE's Neural Network Formation Assay for Mean Firing Rate, Shafer Lab (AID 2284031);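 as to AC50: curve fitted for loss of firing so AC50 reflects decreased mean firing rate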
Outline: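 Primary rat cortical neurons on 48-well MEA plates, exposed from plating day 0 with dosing renewed on DIV 5 and 9. Mean well firing rate over active electrodes, recorded days 5, 7, 9, 12, summarised as trapezoidal AUC.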

[3] = CCTE_Shafer_MEA_dev_per_burst_spike_percent: CCTE's Neural Network Formation Assay for Percent of Spikes in a Burst, Shafer Lab (AID 2284032);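 as to AC50: fitted as a decrease in burst spike percentage below DMSO baseline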
Outline: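 Rat primary cortical neurons on 16-electrode MEA wells, dosed from plating day 0 for 12 days with renewal on DIV 5 and 9; spikes-in-bursts percentage averaged over bursting electrodes, collapsed as AUC across days 5, 7, 9, 12; loss direction versus DMSO.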

[4] = CCTE_Deisenroth_AIME_384WELL_CTox_Inactive: Cytotoxicity Assessment (CTOX) in CCTE's 384-well Estrogen Receptor Transactivation Assay without AIME metabolic competence (metabolism negative), Deisenroth Lab (AID 2284039; active = hit-call score of the fitted dose curve at least 0.9, where 1 is the maximum;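 also: cell viability via live-cell protease substrate cleaved to fluorescent probe; cells exposed 24 h to medium preincubated 2 h with alginate-water beads without S9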)
Outline: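 Fluorescent protease-substrate viability readout after 24 h exposure of VM7Luc4E2 cells to conditioned medium. Chemicals (0.002–200 uM) first sat 2 h over alginate-water beads, no S9. Data fitted bidirectionally, loss of signal meaning viability loss.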

[5] = CCTE_Shafer_MEA_dev_active_electrodes_number: CCTE's Neural Network Formation Assay for Number of Active Electrodes, Shafer Lab (AID 2284040; active = hit-call score of the fitted dose curve at least 0.9, where 1 is the maximum;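 as to AC50: potency for loss of active electrodes versus DMSO so lower counts are hits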)
Outline: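 Primary rat cortical neurons on 16-electrode MEA wells, exposed from day 0 through day 12 with compound renewed at DIV 5 and 9 feeds. Active electrodes (mean firing ≥5 spikes/min) counted at DIV 5, 7, 9, 12; trapezoidal AUC across days, loss-of-signal versus DMSO.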

[6] = molecular target: Estrogen receptor (Homo sapiens) (UniProt P03372); test: CCTE_Deisenroth_AIME_384WELL_LUC_Shift: CCTE's 384-well Estrogen Receptor Transactivation Assay with AIME metabolic competence data shift (ERTA luciferase; difference in metabolism positive and negative), Deisenroth Lab (AID 2284041);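 also: shift is response with S9 minus without S9 so positive means metabolism raised ER signal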
Outline: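 Here, parent compounds undergo 2 h phase I metabolism by PB/BNF-induced rat S9 before 24 h transactivation in VM7Luc4E2 cells; the curve models S9-positive minus S9-negative response over a 10-point series.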

[7] = CCTE_Shafer_MEA_dev_burst_rate: CCTE's Neural Network Formation Assay for Burst Rate, Shafer Lab (AID 2284042);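 as to AC50: potency for loss of burst rate below DMSO control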
Outline: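 Exposure ran continuously over 12 days of network development in rat cortical cultures, with compound refreshed during full media changes on DIV 5 and 9. Single-electrode bursts per recording time, well-mean over active electrodes, trapezoidal AUC across days 5–12, fitted downward relative to DMSO.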

[8] = CCTE_Shafer_MEA_dev_bursting_electrodes_number: CCTE's Neural Network Formation Assay for Number of Bursting Electrodes, Shafer Lab (AID 2284043; active = hit-call score of the fitted dose curve at least 0.9, where 1 is the maximum;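 as to AC50: potency is for loss of bursting electrodes relative to DMSO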)
Outline: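 Primary rat cortical neurons were cultured on PEI-coated 48-well MEA plates (16 electrodes/well) and exposed from plating through day 12, with compound renewed at feeds on DIV 5 and 9. Electrodes bursting ≥1 per 2 min were counted on DIV 5, 7, 9, 12; trapezoidal AUC taken.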

[9] = CCTE_Shafer_MEA_dev_per_burst_interspike_interval: CCTE's Neural Network Formation Assay for Burst Interspike Interval, Shafer Lab (AID 2284044);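 also: mean spike spacing inside bursts as AUC over recordings on days 5 7 9 12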;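 as to AC50: potency for a decrease of within-burst interspike interval below DMSO level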
Outline: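 Mean interspike interval within single-electrode bursts, averaged over bursting electrodes, from rat cortical cultures on MEA plates recorded on days 5, 7, 9 and 12. Continuous compound exposure from plating; trapezoidal AUC fitted downward relative to DMSO.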

[10] = CCTE_Shafer_MEA_dev_burst_duration_mean: CCTE's Neural Network Formation Assay for Mean Burst Duration, Shafer Lab (AID 2284045);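 as to AC50: curve fitted for loss meaning shorter burst duration than DMSO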
Outline: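 Primary rat cortical neurons on PEI-coated 16-electrode MEA wells, exposed from plating through day 12 with compound renewed at DIV 5 and 9; spontaneous activity recorded days 5, 7, 9, 12. Well-mean burst duration collapsed as trapezoidal AUC, fitted for loss versus DMSO.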

[11] = CCTE_Shafer_MEA_dev_interburst_interval_mean: CCTE's Neural Network Formation Assay for Mean Interburst Interval, Shafer Lab (AID 2284046);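 also: well-mean interburst interval of bursting electrodes as AUC over four recording days; curve fitted for decrease in interburst interval relative to DMSO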
Outline: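 Primary rat cortical neurons on PEI-coated 48-well MEA plates (laminin added with cells at plating) (16 electrodes/well), exposed from plating day 0 with renewal at DIV 5 and 9. Mean inter-burst interval averaged over bursting electrodes, AUC across days 5, 7, 9, 12; DMSO baseline.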

[12] = CCTE_Shafer_MEA_dev_inter_network_spike_interval_mean: CCTE's Neural Network Formation Assay for Mean Inter-network Spike Interval, Shafer Lab (AID 2284047)
Outline: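 Mean time between consecutive network-spike peaks, recorded extracellularly (adaptive spike detection) on DIV 5, 7, 9 and 12, summarized as trapezoidal AUC. Rat cortical cultures on MEAs dosed continuously days 0–12, re-dosed at feeds; loss-of-signal fit relative to DMSO.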

[13] = CCTE_Shafer_MEA_dev_network_spike_number: CCTE's Neural Network Formation Assay for Number of Network Spikes, Shafer Lab (AID 2284048);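 also: synchronized bursts across electrodes counted on days 5 7 9 12 and integrated as AUC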;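 as to AC50: fit as a loss of signal meaning fewer network spikes than DMSO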
Outline: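 Primary rat cortical neurons were seeded at 1.5 x 10^5 cells/well on PEI-coated 16-electrode MEA wells with laminin, exposed from plating day 0, compound renewed at DIV 5 and 9. Network spikes were recorded on days 5, 7, 9, 12 and summarized as trapezoidal AUC versus DMSO.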

[14] = CCTE_Shafer_MEA_dev_network_spike_peak: CCTE's Neural Network Formation Assay for Mean Number of Electrodes in Network Spike, Shafer Lab (AID 2284049);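 as to AC50: fitted for loss of signal meaning fewer electrodes in network spikes than DMSO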
Outline: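 Continuous 12-day exposure of rat cortical cultures, starting at plating, on MEA plates. Endpoint: electrodes participating in network-spike peaks, AUC across DIV 5–12, DMSO as negative control.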

[15] = CCTE_Shafer_MEA_dev_spike_duration_mean: CCTE's Neural Network Formation Assay for Mean Spike Duration, Shafer Lab (AID 2284051);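 also: mean network spike duration pooled as area under curve over DIV 5 to 12 recordings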;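 as to AC50: potency for a decrease in mean network spike duration versus DMSO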
Outline: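 Spontaneous activity was recorded on days 5, 7, 9 and 12 from rat cortical cultures grown on microelectrode arrays and dosed continuously from day 0, with media and compound renewed after the DIV 5 and 9 recordings. Network-spike duration was collapsed by area under the curve.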

[16] = CCTE_Shafer_MEA_dev_network_spike_duration_std: CCTE's Neural Network Formation Assay for Standard Deviation of Network Spike Duration, Shafer Lab (AID 2284052);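 also: hits are decreases in network spike duration SD versus DMSO vehicle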
Outline: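 Network spike duration variability was collapsed across recordings on days 5, 7, 9 and 12 by trapezoidal area-under-curve and fitted downward against DMSO. Cultures were rat cortical neurons on PEI-coated MEA plates, dosed continuously from plating, refed with compound DIV 5/9.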

[17] = CCTE_Shafer_MEA_dev_per_network_spike_spike_number_mean: CCTE's Neural Network Formation Assay for Mean Number of Spikes in a Network Spike, Shafer Lab (AID 2284053);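 as to AC50: fitted as decrease in spikes per network spike relative to DMSO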
Outline: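 Mean spike count within each network spike, taken in a 0.05 s window at its peak, was recorded on days 5, 7, 9 and 12 and integrated as trapezoidal area under the curve. Rat cortical cultures on MEA plates received continuous compound from day 0, refreshed at medium changes on DIV 5 and 9.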

[18] = tested on: DIO2 (gene 1734); test: CCTE_GLTED_hDIO2: CCTE's human Deiodinase 2 (DIO2) Inhibition Assay, Great Lakes Toxicology and Ecology Division (GLTED) Lab (AID 2284050; active = hit-call score of the fitted dose curve at least 0.9, where 1 is the maximum)
Outline: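 Cell-free human DIO2 incubated 3 h with chemical; liberated iodide quantified by Sandell-Kolthoff absorbance. Triplicate plates; loss of signal fitted vs DMSO.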

[19] = CCTE_Deisenroth_AIME_384WELL_CTox_Active: Cytotoxicity Assessment (CTOX) in CCTE's 384-well Estrogen Receptor Transactivation Assay with AIME metabolic competence (metabolism positive), Deisenroth Lab (AID 2284037; active = hit-call score of the fitted dose curve at least 0.9, where 1 is the maximum;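 also: chemicals first conditioned 2 h by alginate-bound induced rat liver S9 before cells; activity means signal loss indicating cell death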)
Outline: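 VM7Luc4E2 breast cells received medium pre-incubated 2 h with chemical over alginate microspheres holding induced male Sprague Dawley rat liver S9; viability read 24 h later by protease-substrate fluorescence. Loss of signal, bidirectional fit, 0.002–200 uM.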

[20] = molecular target: Estrogen receptor (Homo sapiens) (UniProt P03372); test: CCTE_Deisenroth_AIME_384WELL_LUC_Inactive: CCTE's 384-well Estrogen Receptor Transactivation Assay without AIME metabolic competence (ERTA luciferase; metabolism negative), Deisenroth Lab (AID 2284038; active = hit-call score of the fitted dose curve at least 0.9, where 1 is the maximum;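 also: hits raise estrogen receptor luciferase signal so potencies reflect agonists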)
Outline: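 Metabolism-negative mode: chemicals (10-point, 0.002–200 uM) held 2 h with alginate-water microspheres, then conditioned medium applied to VM7Luc4E2 cells for 24 h. Luciferase induction referenced to 17beta-estradiol.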

Measured: AC50

CC(C)N(C(=O)COc1nnc(C(F)(F)F)s1)c1ccc(F)cc1
active: [8] 24.5 µM | [14] 23.3 µM | [15] 24.5 µM | [17] 15 µM
inactive: [1] | [2] | [3] | [4] | [5] | [6] | [7] | [8] | [9] | [10] | [11] | [12] | [13] | [14] | [15] | [16] | [17]

CCC(C)(NC(=O)c1cc(Cl)c(C)c(Cl)c1)C(=O)CCl (configuration not stated)
active: [18] 13.2 µM

ClC1C(Cl)C(Cl)C(Cl)C(Cl)C1Cl (configuration not stated)
not listed: [1] | [4] | [6] | [11] | [18] | [19] | [20]
inactive: all other assays above

CC1(C)C(C=C(Cl)Cl)C1C(=O)OC(C#N)c1ccc(F)c(Oc2ccccc2)c1 (configuration not stated)
active: [2] 1.15 µM and 9.57 µM | [3] 2.63 µM and 27.9 µM and 19.5 µM | [5] 10 µM and 26.4 µM and 10.4 µM | [7] 1.07 µM and 259 nM | [8] 2.28 µM and 25.9 µM and 9.56 µM | [9] 10 µM | [10] 2.04 µM and 8.68 µM and 7.93 µM | [11] 49.9 µM and 21 µM | [13] 235 nM and 10.6 µM and 6.32 µM | [14] 10 µM and 11.1 µM and 15 µM | [15] 5.46 µM and 10.2 µM and 8.39 µM | [16] 3.51 µM and 3.76 µM | [17] 3.15 µM and 12.1 µM and 11.9 µM
inactive: [2] | [7] | [9] | [11] | [12] | [16]

CCC(C)(C)C(=O)OC1=C(c2ccc(Cl)cc2Cl)C(=O)OC12CCCCC2
not listed: [1] | [4] | [6] | [18] | [19] | [20]
inactive: all other assays above

O=S1OCC2C(CO1)C1(Cl)C(Cl)=C(Cl)C2(Cl)C1(Cl)Cl (configuration not stated)
inactive: [2] | [19] | [4] | [6] | [9] | [10] | [11] | [12] | [16]
active: [1] 13.8 µM | [3] 8.83 µM | [20] 12 µM | [5] 8.87 µM | [7] 8.87 µM | [8] 8.62 µM | [13] 5.95 µM | [14] 8.02 µM | [15] 8.4 µM | [17] 8.24 µM
